Test results as given in PubChem BioAssay (NCI).
The panel holds about 79,000 compounds, 15% with a hit somewhere; the sample as a whole holds those more often. Calls of active or inactive are those of the source. Cut-off read from the data, not from the text of the source: active = growth inhibition above about 70%; inactive = the rest.

Experiments:
[1] = NCI Yeast Anticancer Drug Screen. Data for the rad52 strain (AID 147);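 note: 0% = growth of vehicle-treated control cultures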; conditions: S. cerevisiae rad52 mutant growth inhibition, hits give high values
Outline: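 Inhibition of yeast growth, referenced to vehicle controls, was the measured output for a strain with defective DNA damage repair.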

[2] = NCI Yeast Anticancer Drug Screen. Data for the wt1 strain (AID 149);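 note: 0% = growth of vehicle-treated wt1 cultures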; conditions: S. cerevisiae wt1 strain (SPY 50644) growth inhibition, hits give high values
Outline: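 Readout: yeast growth inhibition, normalised to vehicle controls, in the wt1 strain exposed to test compounds.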

[3] = NCI Yeast Anticancer Drug Screen. Data for the rad50EPP+ strain (AID 151);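 note: 0% = growth of vehicle-treated control cultures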; conditions: S. cerevisiae rad50 mutant strain, hits give high values
Outline: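 Genetically defined yeast (rad50EPP+, DNA damage repair alteration) is grown with compound, and inhibition of growth is expressed relative to vehicle-treated controls.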

[4] = NCI Yeast Anticancer Drug Screen. Data for the rad50 strain (AID 155);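 note: 0% = growth of vehicle-only cultures of the same strain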; conditions: S. cerevisiae rad50 strain growth inhibition, hits give high values
Outline: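 Compounds were tested on a yeast strain with an engineered DNA damage repair alteration; the reported value is growth inhibition normalised to vehicle treatment.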

[5] = NCI Yeast Anticancer Drug Screen. Data for the mec2-1 strain (AID 157); conditions: S. cerevisiae mec2-1 strain, hits give high values
Outline: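 Each compound was tested on mec2-1 yeast, a strain altered in DNA damage repair or cell cycle control. Growth inhibition is reported relative to vehicle.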

[6] = NCI Yeast Anticancer Drug Screen. Data for the rad14 strain (AID 159);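 note: 0% = growth of vehicle-treated control cultures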; conditions: S. cerevisiae rad14 strain growth inhibition, hits give high values
Outline: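 Compound-treated yeast with a defined DNA-repair lesion; growth inhibition normalised to vehicle-treated cultures.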

[7] = NCI Yeast Anticancer Drug Screen. Data for the sgs1 mgt1 strain (AID 161);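 note: 0% = growth of cultures given vehicle only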; conditions: S. cerevisiae sgs1 mgt1 strain, hits give high values
Outline: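 Test agents were incubated with a DNA-repair-mutant yeast strain. Growth was then read and compared against vehicle-treated controls.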

[8] = NCI Yeast Anticancer Drug Screen. Data for the CLN2oe strain (AID 163);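 note: 0% = growth of vehicle-only control cultures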; conditions: S. cerevisiae CLN2oe strain, hits give high values
Outline: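 First, the altered yeast strain was treated with each compound; second, its growth was measured; finally, inhibition was derived by comparison with vehicle controls.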

[9] = NCI Yeast Anticancer Drug Screen. Data for the bub3 strain (AID 167); conditions: S. cerevisiae bub3 mutant strain, hits give high values
Outline: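 Growth of a checkpoint-deficient yeast mutant is measured after compound exposure. Values represent inhibition relative to vehicle.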

[10] = NCI Yeast Anticancer Drug Screen. Data for the sgs1 strain (AID 173);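 note: 0% = growth of vehicle-only control cultures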; conditions: S. cerevisiae sgs1 mutant, hits give high values
Outline: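 Vehicle-treated cultures served as reference for growth inhibition of a yeast strain altered in DNA damage repair or cell cycle control after compound exposure.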

[11] = NCI Yeast Anticancer Drug Screen. Data for the mlh1 rad18 strain (AID 175); conditions: S. cerevisiae mlh1 rad18 strain growth inhibition, hits give high values
Outline: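 Inhibition values reflect reduced growth of mutant yeast versus vehicle-treated controls following compound exposure; the mutations affect DNA damage repair.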

[12] = NCI Yeast Anticancer Drug Screen. Data for the rad18 strain (AID 177); conditions: S. cerevisiae rad18 mutant growth inhibition, hits give high values
Outline: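 Steps: expose repair-mutant yeast to compound; measure growth; express as inhibition relative to vehicle control.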

[13] = NCI Yeast Anticancer Drug Screen. Data for the mgt1 strain (AID 153); conditions: S. cerevisiae mgt1 mutant growth inhibition, hits give high values
Outline: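 In the mgt1 strain, test compounds were added and growth inhibition was determined relative to vehicle-treated controls.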

[14] = NCI Yeast Anticancer Drug Screen. Data for the cln2 rad14 strain (AID 165);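 note: 0% = growth equal to vehicle treated cultures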; conditions: S. cerevisiae cln2 rad14 strain, hits give high values
Outline: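 Test compounds were added to cln2 rad14 yeast cultures; inhibition of growth was then determined by comparison with vehicle treatment.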

[15] = NCI Yeast Anticancer Drug Screen. Data for the wt2 strain (AID 169);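 note: 0% = growth of vehicle-treated yeast cultures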; conditions: S. cerevisiae wt2 strain growth inhibition, hits give high values
Outline: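 The panel's yeast strains carry defined changes in DNA repair or cell cycle genes. Each strain is grown with compound, and growth loss is scored relative to vehicle.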

[16] = NCI Yeast Anticancer Drug Screen. Data for the mlh1 strain (AID 171);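 note: 0% = growth of vehicle-treated control cultures of the same strain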; conditions: S. cerevisiae mlh1 strain growth inhibition, hits give high values
Outline: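 Inhibition values reflect reduced yeast growth in the presence of compound, referenced to vehicle controls, using a strain chosen for its alteration in DNA repair or cell cycle control.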

[17] = at 5.0 µM (retest, dose inferred, filed as 0.5)
[18] = at 50.0 µM (retest, dose inferred, filed as 5.0)

Measured: growth inhibition

Nc1ccc(N=Nc2ccc(-c3ccc(O)cc3)cc2)c2ccc(S(=O)(=O)O)cc12
active: [3]; at 33.0 µM 79% | [3]; at 100.0 µM 78% | [4]; at 50.0 µM 82.9% | [12]; at 100.0 µM 72%
inactive: [1]; at 1.2 µM -3% | [1]; at 3.7 µM 2% | [1]; at 11.0 µM 17% | [1]; at 33.0 µM 39% | [1]; at 100.0 µM 54% | [2]; at 1.2 µM 0% | [2]; at 3.7 µM 1% | [2]; at 11.0 µM 6% | [2]; at 33.0 µM 10% | [2]; at 100.0 µM 15% | [3]; at 1.2 µM 7% | [3]; at 3.7 µM 25% | [3]; at 11.0 µM 67% | [4]; at 1.2 µM 1% | [4]; at 3.7 µM 1% | [4]; [17] 8% | [4]; at 11.0 µM 17% | [4]; at 33.0 µM 25% | [4]; [18] 57% | [4]; at 100.0 µM 43% | [5]; at 1.2 µM 2% | [5]; at 3.7 µM 3% | [5]; [17] 15% | [5]; at 11.0 µM 8% | [5]; at 33.0 µM 14% | [5]; [18] 10% | [5]; at 50.0 µM 34.9% | [5]; at 100.0 µM 23% | [6]; at 1.2 µM -1% | [6]; at 3.7 µM -1% | [6]; at 11.0 µM 4% | [6]; at 33.0 µM 11% | [6]; at 100.0 µM 30% | [7]; [17] 1% | [7]; [18] 15% | [7]; at 50.0 µM 19.1% | [8]; at 1.2 µM 1% | [8]; at 3.7 µM 2% | [8]; at 11.0 µM 0% | [8]; at 33.0 µM -1% | [8]; at 100.0 µM -3% | [9]; at 1.2 µM -1% | [9]; at 3.7 µM -4% | [9]; [17] 9% | [9]; at 11.0 µM -2% | [9]; at 33.0 µM 15% | [9]; [18] 12% | [9]; at 50.0 µM 38.4% | [9]; at 100.0 µM -9% | [10]; at 1.2 µM 2% | [10]; at 3.7 µM 8% | [10]; at 11.0 µM 20% | [10]; at 33.0 µM 37% | [10]; at 100.0 µM 40% | [11]; [17] 5% | [11]; [18] 43% | [11]; at 50.0 µM 55.1% | [12]; at 1.2 µM -4% | [12]; at 3.7 µM 11% | [12]; at 11.0 µM 48% | [12]; at 33.0 µM 69%

CC(C)N(CCCNc1c2ccccc2nc2cccc([N+](=O)[O-])c12)C(C)C
active: [1]; at 3.7 µM 87% | [1]; at 11.0 µM 95% | [1]; at 33.0 µM 97% | [1]; at 100.0 µM 98% | [2]; at 33.0 µM 94% | [2]; at 100.0 µM 98% | [3]; at 3.7 µM 86% | [3]; at 11.0 µM 93% | [3]; at 33.0 µM 95% | [3]; at 100.0 µM 96% | [13]; at 33.0 µM 97% | [13]; at 100.0 µM 99% | [4]; at 3.7 µM 82% | [4]; [17] 86% | [4]; at 11.0 µM 92% | [4]; at 33.0 µM 94% | [4]; [18] 98% | [4]; at 50.0 µM 92.8% | [4]; at 100.0 µM 97% | [6]; at 1.2 µM 93% | [6]; at 3.7 µM 98% | [6]; at 11.0 µM 99% | [6]; at 33.0 µM 99% | [6]; at 100.0 µM 99% | [7]; [17] 91% | [7]; [18] 98% | [7]; at 50.0 µM 94.5% | [8]; at 33.0 µM 91% | [8]; at 100.0 µM 96% | [14]; [17] 97% | [14]; [18] 98% | [14]; at 50.0 µM 95.7% | [9]; at 33.0 µM 90% | [9]; [18] 97% | [9]; at 100.0 µM 98% | [15]; at 33.0 µM 96% | [15]; at 100.0 µM 98% | [16]; at 11.0 µM 72% | [16]; at 33.0 µM 96% | [16]; at 100.0 µM 98% | [10]; at 1.2 µM 80% | [10]; at 3.7 µM 91% | [10]; at 11.0 µM 95% | [10]; at 33.0 µM 97% | [10]; at 100.0 µM 98% | [11]; [17] 93% | [11]; [18] 98% | [11]; at 50.0 µM 95.9% | [12]; at 1.2 µM 95% | [12]; at 3.7 µM 95% | [12]; at 11.0 µM 95% | [12]; at 33.0 µM 95% | [12]; at 100.0 µM 98%
inactive: [1]; at 1.2 µM 51% | [2]; at 1.2 µM 0% | [2]; at 3.7 µM 5% | [2]; at 11.0 µM 43% | [3]; at 1.2 µM 52% | [13]; at 1.2 µM -1% | [13]; at 3.7 µM 8% | [13]; at 11.0 µM 67% | [4]; at 1.2 µM 42% | [8]; at 1.2 µM -9% | [8]; at 3.7 µM -12% | [8]; at 11.0 µM 51% | [9]; at 1.2 µM -20% | [9]; at 3.7 µM -18% | [9]; [17] -10% | [9]; at 11.0 µM 17% | [9]; at 50.0 µM 33.5% | [15]; at 1.2 µM 1% | [15]; at 3.7 µM 14% | [15]; at 11.0 µM 68% | [16]; at 1.2 µM 6% | [16]; at 3.7 µM 14%

CC(=O)Oc1ccc2c(c1)Cc1cc(N3C(=O)C=CC3=O)ccc1-2
active: [1]; at 11.0 µM 73% | [1]; at 33.0 µM 96% | [1]; at 100.0 µM 95% | [2]; at 33.0 µM 93% | [2]; at 100.0 µM 97% | [3]; at 1.2 µM 81% | [3]; at 3.7 µM 96% | [3]; at 11.0 µM 98% | [3]; at 33.0 µM 97% | [3]; at 100.0 µM 92% | [13]; at 33.0 µM 98% | [13]; at 100.0 µM 95% | [4]; at 11.0 µM 83% | [4]; at 33.0 µM 96% | [4]; [18] 99% | [4]; at 100.0 µM 93%
inactive: [1]; at 1.2 µM 10% | [1]; at 3.7 µM 29% | [2]; at 1.2 µM 1% | [2]; at 3.7 µM 12% | [2]; at 11.0 µM 35% | [13]; at 1.2 µM 7% | [13]; at 3.7 µM 19% | [13]; at 11.0 µM 58% | [4]; at 1.2 µM 7% | [4]; at 3.7 µM 32% | [4]; [17] 27% | [4]; at 50.0 µM 46.1% | [5]; at 1.2 µM 15% | [5]; at 3.7 µM 30%
